Where “and” joins values, the source holds several entries; their conditions need not be identical. Equal entries are not always repeated. Results filed as inconclusive are left out. A structure can be active in one record and inactive in another. Calls of active or inactive are those of the source. How the source made its calls, unless noted: active means hit-call score of the fitted dose curve at least 0.9, where 1 is the maximum; inactive means score below 0.9.
Legend:
[1] = target: human CYP1A1, CYP1A1 (gene 1543) (UniProt P04798); experiment: NVS_ADME_hCYP1A1: NovaScreen (NVS) CYP450-related Enzyme Activity (ADME) Assay for human CYP1A1 (AID 2283100; active means hit-call score of the fitted dose curve at least 0.9, where 1 is the maximum)
human CYP1A1, CYP1A1 (gene 1543), sequence (P04798 whole entry, looked up): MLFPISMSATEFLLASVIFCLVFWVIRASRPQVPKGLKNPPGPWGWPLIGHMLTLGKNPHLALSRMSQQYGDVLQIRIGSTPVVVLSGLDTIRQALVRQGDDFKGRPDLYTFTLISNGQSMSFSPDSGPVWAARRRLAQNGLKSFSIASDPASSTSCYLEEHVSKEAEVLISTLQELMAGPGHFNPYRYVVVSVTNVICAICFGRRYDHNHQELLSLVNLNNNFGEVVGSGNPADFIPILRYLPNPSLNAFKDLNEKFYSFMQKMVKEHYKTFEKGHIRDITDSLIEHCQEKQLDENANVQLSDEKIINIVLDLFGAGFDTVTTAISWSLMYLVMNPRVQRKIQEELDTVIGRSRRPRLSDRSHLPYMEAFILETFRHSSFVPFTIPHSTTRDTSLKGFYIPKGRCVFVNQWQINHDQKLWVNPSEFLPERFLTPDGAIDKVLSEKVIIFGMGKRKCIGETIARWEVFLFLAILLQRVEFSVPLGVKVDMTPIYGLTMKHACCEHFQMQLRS
Outline: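 Compounds first went through duplicate single-concentration testing at 10 uM against purified CYP1A1. Those passing a threshold such as 30% inhibition entered singleton dose-response, highest concentration 20 uM. Signal was fluorescence measured after 1 hour.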

[2] = target: human Caspase 5 (CASP5), CASP5 (gene 838) (UniProt P51878); experiment: NVS_ENZ_hCASP5: NovaScreen (NVS) Enzymatic Assay for human Caspase 5 (CASP5) (AID 2283137; active means hit-call score of the fitted dose curve at least 0.9, where 1 is the maximum)
human Caspase 5 (CASP5), CASP5 (gene 838), sequence (P51878 whole entry, looked up): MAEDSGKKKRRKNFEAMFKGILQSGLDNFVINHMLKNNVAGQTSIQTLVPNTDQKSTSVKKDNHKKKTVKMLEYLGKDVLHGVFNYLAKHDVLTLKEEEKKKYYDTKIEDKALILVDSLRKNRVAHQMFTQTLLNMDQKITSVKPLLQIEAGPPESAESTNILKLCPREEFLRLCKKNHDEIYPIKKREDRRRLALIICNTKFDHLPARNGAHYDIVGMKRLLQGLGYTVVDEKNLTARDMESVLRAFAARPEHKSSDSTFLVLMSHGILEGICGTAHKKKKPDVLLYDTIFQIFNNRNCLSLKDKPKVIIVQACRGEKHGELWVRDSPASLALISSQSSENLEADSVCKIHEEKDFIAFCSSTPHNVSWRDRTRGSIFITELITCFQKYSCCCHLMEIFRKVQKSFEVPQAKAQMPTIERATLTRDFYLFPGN
Outline: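 Chemicals were first tested in duplicate at 25 uM against recombinant caspase 5 from E. coli. Activity was read by fluorescence intensity 2 hours after dosing. Those passing a preset inhibition threshold were retested in singleton concentration-response up to 50 uM.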

[3] = target: human CYP2D6, CYP2D6 (gene 1565) (UniProt P10635); experiment: NVS_ADME_hCYP2D6: NovaScreen (NVS) CYP450-related Enzyme Activity (ADME) Assay for human CYP2D6 (AID 2283107; active means hit-call score of the fitted dose curve at least 0.9, where 1 is the maximum)
human CYP2D6, CYP2D6 (gene 1565), sequence (P10635 whole entry, looked up): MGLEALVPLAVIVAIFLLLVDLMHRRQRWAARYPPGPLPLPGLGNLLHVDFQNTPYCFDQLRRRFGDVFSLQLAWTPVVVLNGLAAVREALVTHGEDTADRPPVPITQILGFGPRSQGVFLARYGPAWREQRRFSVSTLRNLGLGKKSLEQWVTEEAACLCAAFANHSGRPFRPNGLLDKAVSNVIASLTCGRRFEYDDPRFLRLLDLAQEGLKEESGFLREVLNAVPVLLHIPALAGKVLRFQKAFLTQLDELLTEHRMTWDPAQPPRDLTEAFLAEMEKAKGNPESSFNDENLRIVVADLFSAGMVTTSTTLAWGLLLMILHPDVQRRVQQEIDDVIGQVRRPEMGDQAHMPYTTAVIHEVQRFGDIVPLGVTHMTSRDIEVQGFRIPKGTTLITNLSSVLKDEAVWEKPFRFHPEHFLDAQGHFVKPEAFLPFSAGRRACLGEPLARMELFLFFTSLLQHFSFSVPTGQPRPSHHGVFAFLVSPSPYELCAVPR
Outline: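 Compounds were first tested in duplicate at 10 uM against recombinant enzyme produced in insect cells, with substrate turnover measured by fluorescence after 1 hour. Decreased signal, referenced to acetonitrile vehicle, was taken as reduced enzyme activity. Active chemicals went on to concentration-response testing.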

[4] = target: human CYP2C9, CYP2C9 (gene 1559) (UniProt P11712); experiment: NVS_ADME_hCYP2C9: NovaScreen (NVS) CYP450-related Enzyme Activity (ADME) Assay for human CYP2C9 (AID 2283108; active means hit-call score of the fitted dose curve at least 0.9, where 1 is the maximum)
human CYP2C9, CYP2C9 (gene 1559), sequence (P11712 whole entry, looked up): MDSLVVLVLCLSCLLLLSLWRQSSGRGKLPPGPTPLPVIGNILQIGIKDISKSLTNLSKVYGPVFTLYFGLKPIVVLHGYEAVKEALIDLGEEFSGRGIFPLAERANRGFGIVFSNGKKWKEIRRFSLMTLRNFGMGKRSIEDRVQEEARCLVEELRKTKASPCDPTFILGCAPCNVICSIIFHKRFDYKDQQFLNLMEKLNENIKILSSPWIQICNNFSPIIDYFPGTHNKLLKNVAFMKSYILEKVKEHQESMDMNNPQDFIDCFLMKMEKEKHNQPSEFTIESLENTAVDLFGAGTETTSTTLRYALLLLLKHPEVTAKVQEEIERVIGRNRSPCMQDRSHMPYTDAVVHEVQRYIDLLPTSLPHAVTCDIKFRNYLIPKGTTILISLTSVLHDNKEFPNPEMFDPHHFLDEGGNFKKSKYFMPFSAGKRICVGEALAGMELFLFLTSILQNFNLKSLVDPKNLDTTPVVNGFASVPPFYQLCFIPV
Outline: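 Cell-free assay of recombinant human CYP2C9 produced in Sf9 cells, with enzyme activity read by fluorescence intensity 0.75 h after compound addition. Loss of signal versus an acetonitrile negative control indicates inhibition. Primary screen used 10 uM in duplicate; actives were retested in concentration series.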

[5] = read-out: Monokine induced gamma interferon (MIG), CXCL9 (gene 4283); experiment: BSK_SAg_MIG: BioMAP Diversity Plus: SAg Assay for Monokine induced gamma interferon (MIG) Biomarker Activity (AID 2283092); conditions: primary human HUVEC with PBMC; actives raise or lower the signal
Outline: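 HUVEC plus human PBMC co-culture, chemicals dosed and MIG (CXCL9) quantified by ELISA at 24 h. Bidirectional curve fitting against DMSO as negative control and baseline, so both gain and loss of signal count as activity.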

[6] = BSK_SAg_PBMCCytotoxicity: PBMC Cytotoxicity Assessment in the BioMAP Diversity Plus: SAg Assay (AID 2283093); conditions: primary human HUVEC with PBMC;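 further: PBMC viability measured as Alamar Blue reduction fluorescence at 546/580 nm; fitted both ways against DMSO so a hit may be loss or gain of signal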;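 on AC50: PBMC superantigen activated with SEB plus TSST-1 one hour after compound addition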
Outline: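 Alamar Blue reduction (6 h, 546/580 nm) reports PBMC cytotoxicity after 90 h superantigen activation (SEB, TSST-1; 20 ng/mL final each) with 1 h compound pre-treatment. Gain or loss of signal fitted versus DMSO.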

[7] = read-out: Interleukin-8 (IL8), CXCL8 (gene 3576); experiment: BSK_SAg_IL8: BioMAP Diversity Plus: SAg Assay for Interleukin-8 (IL8) Biomarker Activity (AID 2283094); conditions: primary human HUVEC with PBMC; actives raise or lower the signal
Outline: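 Chemicals were dosed onto a human endothelial–PBMC co-culture, and IL-8 was quantified by ELISA after 24 h. Both increases and decreases were fitted relative to DMSO.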

[8] = BSK_SAg_Proliferation: Cell Proliferation Assessment in the BioMAP Diversity Plus: SAg Assay (AID 2283095); conditions: primary human HUVEC with PBMC;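 further: relative cell number as total protein by SRB absorbance in sub-confluent culture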
Outline: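 Absorbance of sulforhodamine B at 560 nm reports total protein in a human vascular endothelial/PBMC co-culture after 96 h chemical exposure. Gain or loss of signal is fitted in both directions against DMSO.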

[9] = BSK_SAg_SRB: Viability Assessment in the BioMAP Diversity Plus: SAg Assay (AID 2283096); conditions: primary human HUVEC with PBMC;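 further: cells read one day after compound addition; hits may be either gain or loss of signal compared with DMSO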
Outline: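 This overt-cytotoxicity endpoint quantifies protein in human endothelial/PBMC co-cultures at 24 h using SRB absorbance (560 nm) after trichloroacetic acid fixation. Values reflect signal change from the DMSO negative control, fitted bidirectionally.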

[10] = target: Cytochrome P450 2C19 (Homo sapiens) (UniProt P33261); experiment: NVS_ADME_hCYP2C19: NovaScreen (NVS) CYP450-related Enzyme Activity (ADME) Assay for human CYP2C19 (AID 2283113; active means hit-call score of the fitted dose curve at least 0.9, where 1 is the maximum;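 on AC50: potency for inhibition seen as loss of fluorescent signal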)
Outline: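 Chemicals first screened in duplicate at 10 uM against recombinant human enzyme produced in insect cells; confirmed actives then run as concentration series. Fluorogenic substrate turnover read by fluorescence after 1 h, normalised to acetonitrile.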

[11] = target: human Beta-secretase (BACE), BACE1 (gene 23621) (UniProt P56817); experiment: NVS_ENZ_hBACE: NovaScreen (NVS) Enzymatic Assay for human Beta-secretase (BACE) (AID 2283140; active means hit-call score of the fitted dose curve at least 0.9, where 1 is the maximum;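 further: hits are inhibitors that reduce fluorescent substrate signal versus DMSO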)
human Beta-secretase (BACE), BACE1 (gene 23621), sequence (P56817 whole entry, looked up): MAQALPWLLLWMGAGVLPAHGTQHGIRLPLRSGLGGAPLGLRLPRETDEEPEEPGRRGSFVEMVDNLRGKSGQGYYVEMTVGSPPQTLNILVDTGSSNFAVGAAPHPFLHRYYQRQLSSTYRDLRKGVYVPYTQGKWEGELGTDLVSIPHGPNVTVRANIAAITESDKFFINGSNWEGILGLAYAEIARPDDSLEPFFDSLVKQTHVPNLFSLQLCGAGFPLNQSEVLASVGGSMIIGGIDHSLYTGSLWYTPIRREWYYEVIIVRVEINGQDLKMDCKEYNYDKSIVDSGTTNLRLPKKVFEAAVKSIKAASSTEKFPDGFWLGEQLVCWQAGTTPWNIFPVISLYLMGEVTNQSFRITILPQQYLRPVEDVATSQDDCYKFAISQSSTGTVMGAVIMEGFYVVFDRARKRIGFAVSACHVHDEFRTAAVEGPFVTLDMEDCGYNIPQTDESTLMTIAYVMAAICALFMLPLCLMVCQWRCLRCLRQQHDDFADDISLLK
Outline: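 Fluorescence intensity read-out of protease activity defines this endpoint; signal loss relative to DMSO baseline marks inhibition. Recombinant enzyme from SF9 cells, cell-free format, 1 h exposure. Single-concentration duplicate screen (25 uM) precedes concentration-series follow-up.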

[12] = target: human CYP2A6, CYP2A6 (gene 1548) (UniProt P11509); experiment: NVS_ADME_hCYP2A6: NovaScreen (NVS) CYP450-related Enzyme Activity (ADME) Assay for human CYP2A6 (AID 2283099; active means hit-call score of the fitted dose curve at least 0.9, where 1 is the maximum)
human CYP2A6, CYP2A6 (gene 1548), sequence (P11509 whole entry, looked up): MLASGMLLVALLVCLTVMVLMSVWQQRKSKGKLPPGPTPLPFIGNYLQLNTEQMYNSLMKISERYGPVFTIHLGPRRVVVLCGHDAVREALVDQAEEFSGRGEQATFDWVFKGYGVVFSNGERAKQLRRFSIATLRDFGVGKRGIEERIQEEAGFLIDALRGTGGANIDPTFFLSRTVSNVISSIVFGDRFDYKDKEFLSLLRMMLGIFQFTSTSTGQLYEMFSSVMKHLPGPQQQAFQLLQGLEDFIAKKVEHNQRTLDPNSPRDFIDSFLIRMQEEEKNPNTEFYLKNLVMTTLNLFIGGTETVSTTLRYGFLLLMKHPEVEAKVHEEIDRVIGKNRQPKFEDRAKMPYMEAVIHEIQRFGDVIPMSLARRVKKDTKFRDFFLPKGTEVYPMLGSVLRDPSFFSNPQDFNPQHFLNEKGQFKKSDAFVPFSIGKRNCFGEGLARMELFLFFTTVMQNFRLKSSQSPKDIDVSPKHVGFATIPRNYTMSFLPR
Outline: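 Recombinant human CYP2A6 from insect cells was incubated with chemical for 0.5 h and activity read by fluorescence. Single-concentration duplicates at 10 uM preceded concentration-response testing to 20 uM, with activity referenced to acetonitrile.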

[13] = target: human CYP2B6, CYP2B6 (gene 1555) (UniProt P20813); experiment: NVS_ADME_hCYP2B6: NovaScreen (NVS) CYP450-related Enzyme Activity (ADME) Assay for human CYP2B6 (AID 2283101; active means hit-call score of the fitted dose curve at least 0.9, where 1 is the maximum)
human CYP2B6, CYP2B6 (gene 1555), sequence (P20813 whole entry, looked up): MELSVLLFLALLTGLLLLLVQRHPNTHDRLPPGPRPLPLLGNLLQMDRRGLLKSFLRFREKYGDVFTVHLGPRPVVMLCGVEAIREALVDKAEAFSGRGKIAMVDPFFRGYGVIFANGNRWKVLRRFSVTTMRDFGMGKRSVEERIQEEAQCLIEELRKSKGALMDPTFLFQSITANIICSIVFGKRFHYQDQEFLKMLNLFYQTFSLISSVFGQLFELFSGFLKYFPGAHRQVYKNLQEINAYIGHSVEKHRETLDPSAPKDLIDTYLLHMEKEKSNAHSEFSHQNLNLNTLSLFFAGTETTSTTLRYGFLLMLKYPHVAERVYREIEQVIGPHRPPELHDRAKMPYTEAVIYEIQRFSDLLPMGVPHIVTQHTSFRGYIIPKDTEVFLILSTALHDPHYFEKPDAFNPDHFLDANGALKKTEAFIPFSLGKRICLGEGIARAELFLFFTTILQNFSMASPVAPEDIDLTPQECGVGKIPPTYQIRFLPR
Outline: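 Recombinant human CYP2B6 with fluorogenic substrate, read by fluorescence intensity 1 h after dosing. Primary screen in duplicate at 10 uM, actives followed in concentration series; signal loss relative to acetonitrile control.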

[14] = target: human CYP1A2, CYP1A2 (gene 1544) (UniProt P05177); experiment: NVS_ADME_hCYP1A2: NovaScreen (NVS) CYP450-related Enzyme Activity (ADME) Assay for human CYP1A2 (AID 2283102; active means hit-call score of the fitted dose curve at least 0.9, where 1 is the maximum;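 further: fluorescence from turnover of a fluorogenic substrate by recombinant insect-cell CYP1A2; potency for inhibition since loss of fluorescence marks reduced CYP1A2 activity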)
human CYP1A2, CYP1A2 (gene 1544), sequence (P05177 whole entry, looked up): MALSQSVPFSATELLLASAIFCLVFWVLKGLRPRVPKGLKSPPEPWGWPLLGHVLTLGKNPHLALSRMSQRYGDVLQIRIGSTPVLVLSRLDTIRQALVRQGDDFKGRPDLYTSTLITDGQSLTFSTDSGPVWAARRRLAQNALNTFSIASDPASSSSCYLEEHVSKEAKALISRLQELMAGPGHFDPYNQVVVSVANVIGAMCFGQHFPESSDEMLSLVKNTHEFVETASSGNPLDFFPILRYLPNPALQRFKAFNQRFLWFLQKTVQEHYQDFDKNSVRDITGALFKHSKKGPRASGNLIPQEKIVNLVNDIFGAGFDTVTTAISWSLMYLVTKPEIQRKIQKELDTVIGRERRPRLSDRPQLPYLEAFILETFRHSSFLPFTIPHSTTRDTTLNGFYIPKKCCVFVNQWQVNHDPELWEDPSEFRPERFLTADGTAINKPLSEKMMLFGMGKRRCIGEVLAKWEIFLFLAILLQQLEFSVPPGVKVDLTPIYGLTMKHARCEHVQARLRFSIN
Outline: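 Compounds were tested at 10 uM in duplicate against recombinant CYP1A2 produced in insect cells. Enzyme activity was measured by fluorescence 0.5 h after dosing, with loss of signal versus acetonitrile control. Active compounds were re-tested in concentration series.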

Caspase-3 (Homo sapiens) = Caspase-3 (Homo sapiens) (UniProt P42574); experiment: NVS_ENZ_hCASP3: NovaScreen (NVS) Enzymatic Assay for human Caspase 3 (CASP3) (AID 2283139; active means hit-call score of the fitted dose curve at least 0.9, where 1 is the maximum)
Outline: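 Single-concentration screening at 25 uM in duplicate, with concentration-response follow-up to a 50 uM maximum for chemicals passing the threshold. Caspase-3 (human, E. coli-expressed) activity was read as substrate fluorescence after 1 h, with loss of signal relative to DMSO.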

[15] = target: human AKT serine/threonine Kinase 1 (AKT1), AKT1 (gene 207) (UniProt P31749); experiment: NVS_ENZ_hAKT1: NovaScreen (NVS) Enzymatic Assay for human AKT serine/threonine Kinase 1 (AKT1) (AID 2283138; active means hit-call score of the fitted dose curve at least 0.9, where 1 is the maximum)
human AKT serine/threonine Kinase 1 (AKT1), AKT1 (gene 207), sequence (P31749 whole entry, looked up): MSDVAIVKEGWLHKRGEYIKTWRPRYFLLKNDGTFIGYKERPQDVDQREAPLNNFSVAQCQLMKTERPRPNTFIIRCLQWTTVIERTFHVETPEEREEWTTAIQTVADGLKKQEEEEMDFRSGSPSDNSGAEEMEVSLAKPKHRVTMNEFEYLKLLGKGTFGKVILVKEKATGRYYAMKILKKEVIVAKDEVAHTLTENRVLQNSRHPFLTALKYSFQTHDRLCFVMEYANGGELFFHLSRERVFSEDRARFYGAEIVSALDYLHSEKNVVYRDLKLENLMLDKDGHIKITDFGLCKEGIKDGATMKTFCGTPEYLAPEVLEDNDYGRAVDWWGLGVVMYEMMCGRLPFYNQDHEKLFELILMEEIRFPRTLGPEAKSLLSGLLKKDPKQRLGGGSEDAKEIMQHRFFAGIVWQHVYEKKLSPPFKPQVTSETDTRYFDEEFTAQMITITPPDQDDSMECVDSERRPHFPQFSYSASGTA
Outline: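 Compounds were first tested in duplicate at 25 uM, and those passing a threshold such as 30% inhibition were run in concentration-response to a maximum of 50 uM. Enzyme activity was measured after 1 h by fluorescence following substrate/product mobility-shift separation.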

[16] = target: Cytochrome P450 3A4 (Homo sapiens) (UniProt P08684); experiment: NVS_ADME_hCYP3A4: NovaScreen (NVS) CYP450-related Enzyme Activity (ADME) Assay for human CYP3A4 (AID 2283110; active means hit-call score of the fitted dose curve at least 0.9, where 1 is the maximum)
Cytochrome P450 3A4 (Homo sapiens), sequence (P08684 whole entry, looked up): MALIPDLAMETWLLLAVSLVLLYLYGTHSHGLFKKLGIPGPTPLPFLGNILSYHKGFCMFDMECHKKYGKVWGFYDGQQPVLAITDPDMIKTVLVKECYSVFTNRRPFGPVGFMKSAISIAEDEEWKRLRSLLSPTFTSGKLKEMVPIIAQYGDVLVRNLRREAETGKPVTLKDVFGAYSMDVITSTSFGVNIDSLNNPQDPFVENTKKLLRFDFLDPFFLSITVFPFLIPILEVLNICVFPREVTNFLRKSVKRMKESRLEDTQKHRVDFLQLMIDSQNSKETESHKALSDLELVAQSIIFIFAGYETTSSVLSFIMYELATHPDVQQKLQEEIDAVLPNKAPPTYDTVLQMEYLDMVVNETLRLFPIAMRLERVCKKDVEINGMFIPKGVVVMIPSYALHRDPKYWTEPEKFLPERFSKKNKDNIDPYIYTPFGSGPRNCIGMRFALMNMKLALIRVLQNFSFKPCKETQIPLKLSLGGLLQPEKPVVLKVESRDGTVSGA
Outline: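 Activity is derived from decreased fluorescence intensity relative to acetonitrile, measured 0.33 hour after dosing insect-cell-expressed CYP3A4 in a cell-free format. Screening used 10 uM in duplicate before concentration-response follow-up.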

[17] = target: human AKT serine/threonine Kinase 2 (AKT2), AKT2 (gene 208) (UniProt P31751); experiment: NVS_ENZ_hAKT2: NovaScreen (NVS) Enzymatic Assay for human AKT serine/threonine Kinase 2 (AKT2) (AID 2283141; active means hit-call score of the fitted dose curve at least 0.9, where 1 is the maximum)
Outline: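 Cell-free fluorescence/electrophoretic mobility shift readout of recombinant human AKT2 activity, 1 h after chemical dosing. Duplicate primary screen at 25 uM, then singleton concentration-response up to 50 uM; loss of signal versus DMSO baseline.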

Measured: AC50

c1ccc2cc3c(ccc4ccccc43)cc2c1
inactive: [1] | [2]

Cc1cc(CCN2CCN(c3nsc4ccccc34)CC2)cc2c1NC(=O)CC2(C)C
inactive: [1] | [3]
active: [4] 10 µM

CC[C@H](c1ccc(O)cc1)[C@@H](CC)c1ccc(O)cc1
active: [4] 0.295 µM

CCCCCCCCCCCCCC[N+](C)(C)C
active: [5] 7.11 µM | [6] 4.69 µM | [7] 3.2 µM | [8] 0.539 µM | [9] 3.15 µM | [3] 3.64 µM | [10] 2.73 µM | [11] 4.96 µM

CCCOC(=O)c1ccc(O)cc1
inactive: [5] | [6] | [7] | [8] | [9] | [12] | [13]

O=C(OCCOCCOC(=O)c1ccccc1)c1ccccc1
inactive: [5] | [6] | [7] | [8] | [9] | [1]
active: [14] 1.71 µM | [4] 15.3 µM | [10] 7.94 µM

CC(O)CO (stereo not given)
inactive: [5] | [6] | [7] | [8] | [9] | Caspase-3 (Homo sapiens)

CCCCCCCCOC(=O)CCCCCCCCC(=O)OCCCCCCCC
inactive: [5] | [6] | [7] | [8] | [9] | [15]

Nc1cccc2c(N)cccc12
inactive: [5] | [7] | [9] | [1]
active: [6] 13.7 µM | [8] 17.5 µM | [13] 7.14 µM | [14] 3.06 µM | [3] 3.62 µM | [4] 6.16 µM | [10] 3.08 µM | [15] 3.13 µM | [11] 19.5 µM

CCC(=C(c1ccc(O)cc1)c1ccc(OCCN(C)C)cc1)c1ccccc1
active: [5] 13.2 µM | [6] 7.32 µM | [7] 10.2 µM | [8] 5.91 µM | [9] 8.31 µM | [10] 3.91 µM | [11] 16.1 µM
inactive: [15]

Oc1cc2ccccc2c2ccccc12
inactive: [12]
active: [5] 10.8 µM | [6] 3.93 µM | [7] 9.87 µM | [8] 3.62 µM | [9] 9.94 µM | [1] 5.31 µM | [13] 1.31 µM | [14] 0.0278 µM | [3] 0.136 µM | [4] 0.235 µM | [16] 6.68 µM | [10] 0.872 µM | [2] 6.88 µM | Caspase-3 (Homo sapiens) 12.6 µM

CCN(CC)CCNc1ccc(CNC=O)c2sc3ccc(OC)cc3c(=O)c12
active: [5] 36.4 µM | [6] 12.9 µM | [7] 20 µM | [8] 7.57 µM | [9] 17.8 µM | [1] 6.62 µM | [14] 7.1 µM
inactive: [12]

CC(C)(C)c1ccc(O)c(C(C)(C)C)c1
inactive: [11]
active: [5] 28.7 µM | [6] 12.9 µM | [7] 20 µM | [8] 10.8 µM | [9] 16.6 µM

COC(=O)CCCCC(=O)OC
inactive: [5] | [6] | [7] | [8] | [9] | [11]

CC(=O)NC1(c2cccc(F)c2)CCN(CC[C@@]2(c3ccc(Cl)c(Cl)c3)CN(c3ccccc3)C(=O)CO2)CC1
inactive: [5] | [8] | [12] | [1]
active: [6] 24.7 µM | [7] 6.76 µM | [9] 24.6 µM | [3] 2.77 µM | [4] 6.63 µM | [16] 1.78 µM | [10] 1.79 µM

CCCCCCCCCCCCc1ccccc1S(=O)(=O)O
active: [4] 5.06 µM | [15] 29.1 µM | [11] 2.23 µM | [17] 40.2 µM
inactive: [5] | [6] | [7] | [8] | [9]

FC(F)(I)C(F)(F)C(F)(F)C(F)(F)C(F)(F)C(F)(F)I
inactive: [7]
active: [5] 54.9 µM [middle of 5 runs] | [7] 9.66 µM and 45 µM and 41.6 µM | [9] 28.1 µM [middle of 5 runs]

O=C(O)Cc1cc(I)c(Oc2cc(I)c(O)c(I)c2)c(I)c1
inactive: [6] | [9] | [16] | [10] | [11]
active: [5] 23.6 µM | [7] 13.4 µM | [8] 19.6 µM

Reference: PubChem BioAssay (EPA / NIEHS)
